PubChem BioAssay (EPA / NIEHS)
Inconclusive results are not listed. Calls of active or inactive are those of the source. Rule for the calls: active = hit-call score of the fitted dose curve at least 0.9, where 1 is the maximum; inconclusive = response in the unintended direction; inactive = score below 0.9.

Assay: VALA_TUBHUV_Agonist_CellCount: Viability Assessment in the VALA Sciences human Umbilical Vein Endothelial Tubule Formation (TUBHUV) Agonism Assay (AID 2284309)
Summary of the method: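 HUVEC co-cultured 1:3 with HDF for 3 days in 10 ng/ml VEGF, then compounds added in VEGF medium for a further 3 days (72 h). Nuclear-stain/CD31 imaging cell count. Positive-direction fit versus 0.1% DMSO vehicle.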

Oc1ccc(C(c2ccc(O)cc2)(C(F)(F)F)C(F)(F)F)cc1
AC50: 65.5 µM (active)
